An excerpt weighted towards active compounds, which were near 2.8% of everything screened.
DAGLB inhibitor: DAGLB lipase inhibitors, primary screen, biochemical, fluorescence, HTS; HEK293T DAGLB membrane lysate, EnzChek fluorogenic substrate; inhibition, % at 5.17 µM; Diacylglycerol lipase-beta (Homo sapiens), Q8NCG7; hit rate 0.059% among 340,000; in the data active means inhibition above about 34%;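 further: 0% = enzyme with vehicle and 100% = wells lacking enzyme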
PAFAH1B2 FP inh: PAFAH1B2 enzyme inhibitors, primary screen, biochemical, fluorescence polarization, human | inhibition, % at 3.39 µM | recombinant PAFAH1B2, FP-rhodamine activity probe | hit rate 1.2% among 340,000;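 active means inhibition above the mean of all tested compounds plus 3 SD, cut at about 24% in these data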;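 further: 0% = enzyme with DMSO and 100% = wells lacking PAFAH1B2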
pPAFAH inh: pPAFAH enzyme inhibitors, primary screen, biochemical, fluorescence polarization, human | Platelet-activating factor acetylhydrolase (Homo sapiens), Q13093 | recombinant pPAFAH, FP-rhodamine probe fluorescence polarization | inhibition, % at 3.39 µM | hit rate 1.5% among 330,000 | AID 463082, 2010;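 active means inhibition above the mean inhibition across the screen plus 3 SD, cut at about 25% in these data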;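 further: inhibitors block binding of the rhodamine activity-based probe so polarization drops; 0% = enzyme with DMSO and 100% = wells lacking pPAFAH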
PAFAH1B3 FP inh: PAFAH1B3 enzyme inhibitors, primary screen, biochemical, fluorescence polarization, human; AID 492972, 2010; hit rate 0.28% among 340,000; inhibition, % at 3.39 µM; recombinant PAFAH1B3, FP-rhodamine probe; Platelet-activating factor acetylhydrolase IB subunit alpha1 (Homo sapiens), Q15102;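 active means inhibition above the screen-wide average of all tested compounds plus 3 SD, cut at about 25% in these data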;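 further: 0% = enzyme with DMSO only and 100% = wells lacking PAFAH1B3 protein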
HTRA1 inhibitor: HTRA1 serine protease inhibitors, primary screen, biochemical, fluorescence polarization, HTS | Q92743 | recombinant HTRA1, FP-rhodamine activity-based probe | inhibition, % at 5.96 µM | hit rate 0.5% among 340,000; in the data active means inhibition above about 36%;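 further: 0% = enzyme with DMSO and 100% = wells lacking enzyme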
Target sequence (Q92743 whole entry, looked up): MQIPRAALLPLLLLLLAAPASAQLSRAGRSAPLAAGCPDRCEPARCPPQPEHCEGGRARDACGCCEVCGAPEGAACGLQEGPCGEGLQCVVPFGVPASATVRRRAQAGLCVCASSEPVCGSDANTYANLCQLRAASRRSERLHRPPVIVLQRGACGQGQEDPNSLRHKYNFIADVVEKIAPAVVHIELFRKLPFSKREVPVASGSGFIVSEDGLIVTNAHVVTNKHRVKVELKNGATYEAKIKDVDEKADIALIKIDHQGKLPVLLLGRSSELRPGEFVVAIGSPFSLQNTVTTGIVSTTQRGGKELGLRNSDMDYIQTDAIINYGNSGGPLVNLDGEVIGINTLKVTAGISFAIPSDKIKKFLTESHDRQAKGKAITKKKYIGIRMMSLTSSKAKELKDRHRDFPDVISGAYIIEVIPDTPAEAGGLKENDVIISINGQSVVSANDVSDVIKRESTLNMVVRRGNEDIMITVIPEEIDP
PAFAH2 inh: PAFAH2 enzyme inhibitors, primary screen, biochemical, fluorescence polarization, human. Platelet-activating factor acetylhydrolase 2, cytoplasmic (Homo sapiens), Q99487. recombinant PAFAH2, FP-rhodamine activity probe. inhibition, % at 3.39 µM. hit rate 0.99% among 340,000. AID 492956, 2010;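 active means inhibition above the mean over all tested compounds plus 3 SD, cut at about 30% in these data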;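 further: inhibitors block probe labeling of enzyme so polarization drops; 0% = enzyme with DMSO and 100% = wells lacking PAFAH2 protein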
* = called active by the depositor.

For O=Nc1c(O)ccc2cc(S(=O)(=O)O)ccc12 the results were DAGLB inhibitor -1, PAFAH1B2 FP inh 10, PAFAH1B3 FP inh 23, HTRA1 inhibitor 1 and PAFAH2 inh 4.
CC1CN(c2nc3ccccc3nc2SCC(=O)Nc2ccc(F)cc2)CC(C)O1 (stereo not drawn) was read as DAGLB inhibitor -10, PAFAH1B2 FP inh -1, pPAFAH inh 3, PAFAH1B3 FP inh 2, HTRA1 inhibitor -34 and PAFAH2 inh 0.
For CCOC(=O)c1sc(Nc2nc3c(OC)cccc3s2)nc1C the results were DAGLB inhibitor -7, PAFAH1B2 FP inh 0, pPAFAH inh 30*, PAFAH1B3 FP inh 8, HTRA1 inhibitor -9 and PAFAH2 inh 8.
COc1ccc2oc(C(=O)N3CCN(S(=O)(=O)c4c(C)c(C)cc(C)c4C)CC3)c(C)c2c1 was read as DAGLB inhibitor -7, PAFAH1B2 FP inh 1, PAFAH1B3 FP inh 9, HTRA1 inhibitor -18 and PAFAH2 inh -4.
For Cc1ccccc1NS(=O)(=O)c1cc2c3c(c1)C(C)C(=O)N3CCC2 (stereo not drawn) the results were DAGLB inhibitor -3, PAFAH1B2 FP inh -4, pPAFAH inh 16, PAFAH1B3 FP inh -4, HTRA1 inhibitor 2 and PAFAH2 inh 0.
Cc1cc(=O)oc2c3c(cc(OCC(=O)N[C@@H](CC(C)C)C(=O)O)c12)OC(C)(C)CC3 was read as DAGLB inhibitor 1, PAFAH1B2 FP inh 35*, pPAFAH inh 0, PAFAH1B3 FP inh 4, HTRA1 inhibitor 3 and PAFAH2 inh 13.
For O=C(COC(=O)c1ccc[nH]c1=O)NC1CCCC1 the results were DAGLB inhibitor -2, PAFAH1B2 FP inh 1, pPAFAH inh 2, PAFAH1B3 FP inh 0, HTRA1 inhibitor -4 and PAFAH2 inh -2.
Screening O=C1C=C(NCc2ccc(Cl)cc2)CC(c2ccco2)C1 (stereo not drawn) returned DAGLB inhibitor 1, PAFAH1B2 FP inh 29*, pPAFAH inh 11, PAFAH1B3 FP inh 12, HTRA1 inhibitor 4 and PAFAH2 inh 11.
COc1ccc(CNC(=O)COC(=O)/C=C/c2cccc(Br)c2)cc1 was read as DAGLB inhibitor 2, PAFAH1B2 FP inh 3, pPAFAH inh -1, PAFAH1B3 FP inh -2, HTRA1 inhibitor 4 and PAFAH2 inh -2.
For Oc1c(/C=N/Nc2cccc3cccnc23)ccc2ccccc12 the results were DAGLB inhibitor 0, PAFAH1B2 FP inh 3, pPAFAH inh 30*, PAFAH1B3 FP inh 3, HTRA1 inhibitor 18 and PAFAH2 inh -18.
O=C(CCS(=O)(=O)c1ccc(Br)cc1)NC1CCCCCC1 was read as DAGLB inhibitor -1, PAFAH1B2 FP inh 8, pPAFAH inh 3, PAFAH1B3 FP inh -5, HTRA1 inhibitor -4 and PAFAH2 inh -4.
For Cc1noc(C)c1C(=O)OCC(=O)Nc1cccc(S(=O)(=O)N(C)C)c1 the results were DAGLB inhibitor -2, PAFAH1B2 FP inh 1, pPAFAH inh 0, PAFAH1B3 FP inh 1, HTRA1 inhibitor 1 and PAFAH2 inh 4.
Cc1ccnc(NC(=O)COc2c(C)cc(C)cc2[N+](=O)[O-])c1 was read as DAGLB inhibitor 1, PAFAH1B2 FP inh 4, pPAFAH inh -5, PAFAH1B3 FP inh 10, HTRA1 inhibitor 0 and PAFAH2 inh 5.
`CCO[C@@H]1OC(C(=O)N2CCOCC2)=C[C@H](C(C)(C)C)[C@H]1CCCO` gave DAGLB inhibitor 0, PAFAH1B2 FP inh 7, pPAFAH inh 2, PAFAH1B3 FP inh 3, HTRA1 inhibitor -1 and PAFAH2 inh 0.
Cc1ccsc1/C=C/C1=Cc2c(sc(NC(=O)CSc3n[nH]c(N)n3)c2C#N)C(C)(C)C1 was read as DAGLB inhibitor 13, PAFAH1B2 FP inh 0, pPAFAH inh 32*, PAFAH1B3 FP inh -5, HTRA1 inhibitor -21 and PAFAH2 inh 12.
COc1ccc(NC2CC(=O)N(C(C)C)C2=O)cc1 (stereo not drawn) was read as DAGLB inhibitor 2, PAFAH1B2 FP inh 0, pPAFAH inh 5, PAFAH1B3 FP inh 8, HTRA1 inhibitor 11 and PAFAH2 inh 6.
COc1cc(/C=N/NC(=O)c2ccc(COc3ccccc3Cl)o2)cc(Br)c1O was read as DAGLB inhibitor 3, PAFAH1B2 FP inh 3, pPAFAH inh 32*, PAFAH1B3 FP inh 13, HTRA1 inhibitor -8 and PAFAH2 inh -1.
For Oc1ccc(C2Nc3cccc4cccc(c34)N2)c(O)c1 the results were DAGLB inhibitor 9, PAFAH1B2 FP inh 17, pPAFAH inh 2, PAFAH1B3 FP inh 36*, HTRA1 inhibitor 42* and PAFAH2 inh -5.
Screening C=C(C)COc1ccc2c(C)c(CC(=O)OC)c(=O)oc2c1C returned DAGLB inhibitor -4, PAFAH1B2 FP inh 6, pPAFAH inh 8, PAFAH1B3 FP inh -2, HTRA1 inhibitor -2 and PAFAH2 inh 9.
`COc1ccc(C(=O)OCC(=O)c2ccc(Br)s2)c(OC)c1` gave DAGLB inhibitor -3, PAFAH1B2 FP inh -1, pPAFAH inh 6, PAFAH1B3 FP inh 0, HTRA1 inhibitor -8 and PAFAH2 inh 30*.
For Cc1ccc(-c2csc3ncnc(NCCN4CCOCC4)c23)cc1 the results were DAGLB inhibitor 0, PAFAH1B2 FP inh 2, pPAFAH inh 5, PAFAH1B3 FP inh 6, HTRA1 inhibitor 2 and PAFAH2 inh 7.
Cc1ccc2nc(SCC(=O)N3CCN(c4ccccc4)CC3)[nH]c2c1 was read as DAGLB inhibitor 1, PAFAH1B2 FP inh 30*, pPAFAH inh 3, PAFAH1B3 FP inh 3, HTRA1 inhibitor -5 and PAFAH2 inh 7.
For O=C(COC(=O)Cc1cccs1)Nc1cc(S(=O)(=O)N2CCOCC2)ccc1Cl the results were DAGLB inhibitor 0, PAFAH1B2 FP inh 7, pPAFAH inh 14, PAFAH1B3 FP inh 5, HTRA1 inhibitor -7 and PAFAH2 inh -2.
`O=C(Oc1ccc(N(C(=O)c2ccncc2)S(=O)(=O)c2ccc(Cl)cc2)cc1)c1ccncc1` gave DAGLB inhibitor 3, PAFAH1B2 FP inh 29*, pPAFAH inh 7, PAFAH1B3 FP inh 8, HTRA1 inhibitor 7 and PAFAH2 inh -4.
`COc1ccc(CCNc2oc(COc3ccc(Br)cc3)nc2C#N)cc1OC` gave DAGLB inhibitor 0, PAFAH1B2 FP inh 28*, pPAFAH inh 1, PAFAH1B3 FP inh 13, HTRA1 inhibitor -33 and PAFAH2 inh -1.

High-throughput results deposited in PubChem by The Scripps Research Institute Molecular Screening Center.
